The panel holds about 83,000 compounds, 20% with a hit somewhere; the sample as a whole holds those more often.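 How to read the values: 0–100, growth inhibition (40 = 60% inhibited); 0, no net growth; -100 to 0, cell death (-40 = 40% of starting cells died; -100 = all dead).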 Calls of active or inactive are those of the source. How the source made its calls: active means growth percent below 10; inactive means the rest.
Legend:
Test in all cases: NCI-60 one-dose screen, 48 h (100 = growth as untreated, 0 = no growth, -100 = all killed)
Conditions in all cases: 10 µM unless noted
[1] = test system: SK-MEL-2 melanoma
[2] = test system: EKVX NSCLC
[3] = test system: SN12C renal
[4] = test system: UO-31 renal
[5] = test system: TK-10 renal
[6] = test system: ACHN renal
[7] = test system: CAKI-1 renal
[8] = test system: A498 renal
[9] = test system: CCRF-CEM leukemia
[10] = test system: MOLT-4 leukemia

Measured: growth

O=C(c1ccccc1)c1c(/C=C/c2ccccc2)nc2ccccc2c1/C=C/c1ccc(Br)cc1
inactive: [1] 110% | [2] 102% | [3] 92.7% | [4] 68.2% | [5] 107% | [6] 97% | [7] 80.9% | [8] 79.9% | [9] 97% | [10] 94.6%

Cc1c(C(=O)NC(Cc2ccccc2)C(O)C(=O)NCc2ccc(F)cc2)[nH]c2ccccc2c1=O (stereo not given)
inactive: [1] 108% | [2] 104% | [3] 107% | [4] 94% | [5] 102% | [6] 107% | [7] 102% | [8] 107% | [9] 109% | [10] 93.6%

CCN(CC)c1ccc(C(=O)c2ccc(N(CC)CC)cc2)cc1
inactive: [1] 18.7% | [2] 55% | [3] 40.8% | [4] 60.4% | [5] 35.1% | [6] 53.1% | [7] 43.4% | [8] 41.1% | [9] 19.8% | [10] 24.3%

COc1ccc(/C=N/C2=C(C#N)C(c3ccc(OC)cc3)c3ccc4ccccc4c3O2)cc1 (stereo not given)
inactive: [1] 84.4% | [2] 85.1% | [3] 76.5% | [4] 53.7% | [5] 87.1% | [6] 81.4% | [7] 37.3% | [8] 26.6% | [9] 77.4% | [10] 60.2%

COc1cc(/C=C2\C(=O)ON=C2C)cc(OC)c1OC
inactive: [1] 113% | [2] 97.8% | [3] 98.3% | [4] 80.3% | [5] 104% | [6] 96.9% | [7] 91.5% | [8] 65% | [9] 92.8% | [10] 102%

CCOC(=O)c1c(/C=C/C(=O)O)nc2ccccc2c1/C=C/c1ccccc1
inactive: [1] 47.4% | [2] 61.6% | [3] 27.1% | [4] 42.5% | [5] 65.5% | [6] 43.2% | [7] 62.3% | [9] 17.1% | [10] 25.5%
active: [8] 8.83%

Cc1c(Cl)cc(-n2c(=O)c3ccccc3c3ccccc3c2=O)cc1Cl
inactive: [1] 98.3% | [2] 97% | [3] 85.2% | [4] 65.3% | [5] 111% | [6] 101% | [7] 80.9% | [8] 141% | [9] 97.9% | [10] 95.5%

Cn1ccc2c(c1=O)C(=O)c1nccc3c1c-2nc1ccccc13
active: [5] 1.92% | [9] -12.8%
inactive: [1] 98.1% | [2] 86.9% | [3] 66.8% | [4] 46.2% | [6] 21.3% | [7] 61% | [8] 87.6% | [10] 34.5%

COc1cc(C2CC(c3ccc(Nc4ccnc5cc(Cl)ccc45)cc3)=NN2C=O)cc(OC)c1OC (stereo not given)
inactive: [1] 97.4% | [2] 76.7% | [3] 86.7% | [4] 61.9% | [5] 92.8% | [6] 87.5% | [7] 86.7% | [8] 93.2% | [9] 58% | [10] 43.1%

COc1cc(/C=N/n2c(CN3CCOCC3)nc3ccccc3c2=O)cc(OC)c1OC
inactive: [1] 113% | [2] 107% | [3] 101% | [4] 87.7% | [5] 103% | [6] 103% | [7] 100% | [8] 81.8% | [9] 104% | [10] 103%

Cn1c(I)c(C#C[Si](C)(C)C)c(=O)n(C(=O)c2ccccc2)c1=O
inactive: [1] 81% | [2] 91.2% | [3] 51% | [5] 43.6% | [6] 11.5% | [7] 40.9% | [8] 105%
active: [4] -78.4% | [9] -57.5% | [10] -69.9%

N#Cc1nc(C#N)c(Sc2ccccc2)c(Sc2ccccc2)c1Sc1ccccc1
inactive: [7] 17.7%
active: [1] -64.1% | [2] 8.11% | [3] 0.446% | [4] -72.1% | [5] -36.8% | [6] -78% | [8] -14.1% | [9] -7.95% | [10] -19.2%

O=C1/C(=C2/C=Nc3ccccc32)N(O)c2ccccc21
inactive: [1] 90.4% | [2] 66.9% | [3] 74.8% | [4] 57.7% | [5] 129% | [6] 68.7% | [7] 57.8% | [8] 55.4% | [9] 46.2% | [10] 48.4%

Cc1c(C(=O)N[C@@H](Cc2ccccc2)C(=O)C(=O)NCCc2ccccc2)[nH]c2ccccc2c1=O
inactive: [1] 111% | [2] 97.1% | [3] 83.4% | [4] 103% | [5] 118% | [6] 101% | [7] 95.9% | [8] 86.5% | [9] 104% | [10] 86.8%

CN1C(=O)N(C)C2C1NN=c1s/c(=C\c3ccccc3)c(=O)n12 (stereo not given)
inactive: [1] 48.4% | [2] 78.5% | [3] 50.1% | [4] 44.8% | [5] 10% | [6] 29.4% | [7] 33.5% | [9] 42.2% | [10] 58.1%
active: [8] 4.23%

COC(=O)c1ccc(C2Nc3ccc(S(=O)(=O)Nc4ccc(C)c(C)c4)cc3C3OCCC23)cc1 (stereo not given)
inactive: [1] 93.4% | [2] 57.9% | [3] 85.3% | [4] 74.9% | [5] 90.4% | [6] 89.4% | [7] 75% | [8] 74.3% | [9] 74.2% | [10] 60.6%

Cc1cccc(NC(=O)CSc2nc3ccccc3[nH]2)c1
inactive: [1] 109% | [2] 93.4% | [3] 98.8% | [4] 75% | [5] 106% | [6] 97.5% | [7] 82.6% | [8] 53.4% | [9] 102% | [10] 102%

NS(=O)(=O)c1ccc(-n2nc(C(=O)N/N=C\c3ccc(F)cc3)cc2-c2ccc(Cl)cc2)cc1
inactive: [1] 96.5% | [2] 75.1% | [3] 90.7% | [4] 62.4% | [5] 136% | [6] 90% | [7] 60.6% | [8] 68.5% | [9] 103% | [10] 89.2%

CC(C)(C)OC(=O)Nc1ccc2c(c1)C(NC(=O)Nc1cccc(C#N)c1)CC(C)(C)O2 (stereo not given)
inactive: [1] 36.3% | [2] 32.2% | [3] 62.9% | [4] 40.8% | [5] 39.3% | [6] 50.9% | [7] 39.2% | [8] 57.5% | [9] 41.7% | [10] 17.1%

O=C(CSc1nnc(-c2ccc(NC(=O)c3cccnc3)cc2)o1)N[C@@H](Cc1ccc(O)cc1)C(=O)O
inactive: [1] 99.8% | [2] 110% | [3] 94.4% | [4] 85.1% | [5] 106% | [6] 98.6% | [7] 92.4% | [8] 117% | [9] 96.6% | [10] 99.8%

CCN(CC)c1ccc2nc3c4ccccc4c(=NC(=O)c4ccccc4-c4c5ccc(N(CC)CC)cc5[o+]c5cc(N(CC)CC)ccc45)cc-3oc2c1
active: [10] -23.9%
inactive: [1] 41.7% | [2] 54.6% | [3] 64% | [4] 32.6% | [5] 74.6% | [6] 73.6% | [7] 55.2% | [8] 86.9% | [9] 24.4%

COc1cc(C2CC(=O)Nc3c2c(C)nn3-c2nc3ccccc3[nH]2)c(OC)c2c1OCO2 (stereo not given)
inactive: [1] 80.7% | [2] 71.7% | [3] 82.2% | [4] 40.2% | [5] 36.4% | [6] 86.2% | [7] 40.6% | [8] 38.8% | [9] 61.7% | [10] 13.5%

CCOC(=O)c1ccc(N2NC(=O)/C(=C/c3ccc([N+](=O)[O-])o3)C2=O)cc1
inactive: [1] 31.8% | [2] 111% | [3] 119% | [4] 100% | [5] 106% | [6] 104% | [7] 108% | [8] 109% | [9] 89.3% | [10] 105%

CCOC(=O)C/C(C)=N\NC(=O)c1ccncc1
inactive: [1] 120% | [2] 89.6% | [3] 99.9% | [4] 101% | [5] 95.8% | [6] 103% | [7] 52.4% | [8] 96.8% | [9] 99.7% | [10] 93.9%

Reference: PubChem BioAssay (NCI)
